In article PMC11062922 (Nature Chemical Biology, 2023):
Where two headings read alike, the source gives them in different places.

Key:
Parameters in all cases: species or system human, MV4-11 + K-562 + COLO205 + SK-N-BE2 + OVCAR-8
ABCD3 = conditions: read-out: apparent Kd, n = 1
PYGL = conditions: read-out: apparent Kd, compound concentrations: 100 nM and 1000 nM (sheet 'Samples'), n = 1
TESK1 = conditions: read-out: apparent Kd, compound concentrations: 100 nM and 1000 nM (sheet 'Samples'), n = 1
STK16 = conditions: read-out: apparent Kd, compound concentrations: 100 nM and 1000 nM (sheet 'Samples'), n = 1
TNIK = conditions: read-out: apparent Kd, compound concentrations: 100 nM and 1000 nM (sheet 'Samples'), n = 1
TEC = conditions: read-out: apparent Kd, n = 1
ADRBK1 = conditions: read-out: apparent Kd, n = 1
STK3 = conditions: read-out: apparent Kd, n = 1
MTOR = conditions: read-out: apparent Kd, n = 1
IRAK3 = conditions: read-out: apparent Kd, compound concentrations: 100 nM and 1000 nM (sheet 'Samples'), n = 1
CDK2 = conditions: read-out: apparent Kd, compound concentrations: 100 nM and 1000 nM (sheet 'Samples'), n = 1
CDK5 = conditions: read-out: apparent Kd, compound concentrations: 100 nM and 1000 nM (sheet 'Samples'), n = 1
LIMK2 = conditions: read-out: apparent Kd, compound concentrations: 100 nM and 1000 nM (sheet 'Samples'), n = 1
PIK3CA = conditions: read-out: apparent Kd, compound concentrations: 100 nM and 1000 nM (sheet 'Samples'), n = 1
MAPK8 = conditions: read-out: apparent Kd, n = 1
ADCK1 = conditions: read-out: apparent Kd; compound concentrations: 100 nM and 1000 nM (sheet 'Samples'), CATDS: 3.1344375728913298E-2; n = 1
ADCK3 = conditions: read-out: apparent Kd, compound concentrations: 100 nM and 1000 nM (sheet 'Samples'), n = 1
PTK2B = conditions: read-out: apparent Kd, n = 1
PTK2 = conditions: read-out: apparent Kd, n = 1
CDK1 = conditions: read-out: apparent Kd; compound concentrations: 100 nM and 1000 nM (sheet 'Samples'), CATDS: 1.4820123571840101E-2; n = 1
[1] = compound concentrations:100 nM and 1000 nM (sheet 'Samples')

## COc1ccc(Nc2nccc(N3CCC(NC(=O)Nc4ccc5c(c4)OCO5)C3)n2)cc1 (stereo not shown) [GSK1379745A]
ABCD3; compound concentrations: 100 nM and 1000 nM (sheet 'Samples'), CATDS: 3.9996680208342399E-2
  potency estimated from few doses: 1500 nM
PYGL; CATDS: 3.8130802338003297E-2
  potency estimated from few doses: 1670 nM
TESK1; CATDS: 7.4775560770701202E-2
  potency estimated from few doses: 510 nM

## CN1C(=O)c2ccccc2N(C)c2nc(Nc3cnn(C4CCNCC4)c3)ncc21 [XMD-17-51]
STK16; CATDS: 1.46632885257346E-2
  potency estimated from few doses: 1360 nM

## Cl.Oc1cccc(Nc2ccnc3cc(-c4ccncc4)ccc23)c1 [GW494601A]
TNIK; CATDS: 2.0441514499226199E-2
  potency estimated from few doses: 1280 nM

## Cc1ccc(O)cc1Nc1ccnc2cc(-c3ccc(CN4CCCCC4)o3)ccc12 [GW557777X]
TEC; compound concentrations: 100 nM and 1000 nM (sheet 'Samples'), CATDS: 1.34758228974899E-2
  potency estimated from few doses: 1040 nM

## CS(=O)(=O)Cc1ccc(Nc2nccc(-c3c(-c4cccc(NC(=O)C5CCCCC5)c4)nn4ncccc34)n2)cc1 [GSK350559A]
ABCD3; [1]
  potency estimated from few doses: 1580 nM
ADRBK1; [1]
  potency estimated from few doses: 1690 nM
STK3; [1]
  potency estimated from few doses: 1920 nM

## CS(=O)(=O)CCNCc1ccc(-c2ccc3ncnc(Nc4ccc(OCc5cccc(F)c5)c(C(F)(F)F)c4)c3c2)o1 [GW576484X]
ABCD3; compound concentrations: 100 nM and 1000 nM (sheet 'Samples'), CATDS: 5.3363712768055301E-2
  potency estimated from few doses: 1700 nM
MTOR; compound concentrations: 100 nM and 1000 nM (sheet 'Samples'), CATDS: 9.7740197678702595E-2
  potency estimated from few doses: 599 nM

## Cl.Cl.Cl.c1ccc(Oc2ccc(Nc3ccnc4cc(-c5ccc(CN6CCNCC6)o5)ccc34)cc2)nc1.c1ccc(Oc2ccc(Nc3ccnc4cc(-c5ccc(CN6CCNCC6)o5)ccc34)cc2)nc1 [GW567142A]
PYGL; CATDS: 1.6934358184527699E-2
  potency estimated from few doses: 2080 nM
TEC; compound concentrations: 100 nM and 1000 nM (sheet 'Samples'), CATDS: 1.92615538801734E-2
  potency estimated from few doses: 1300 nM
TNIK; CATDS: 1.6971599300490501E-2
  potency estimated from few doses: 2060 nM

## NC(=O)c1cccc(Nc2nccc(Nc3cccc4[nH]ncc34)n2)c1 [GW782612X]
IRAK3; CATDS: 4.1377048408479999E-2
  potency estimated from few doses: 891 nM

## CC(C)c1nc(-c2cccc(NS(=O)(=O)c3ccccc3)c2)c(-c2ccnc(Nc3ccc4c(c3)CN(C)CC4)n2)s1 [GSK1649598A]
CDK2; CATDS: 1.6681675288379799E-2
  potency estimated from few doses: 614 nM
CDK5; CATDS: 2.0487115884267999E-2
  potency estimated from few doses: 353 nM
LIMK2; CATDS: 3.5211660098846E-2
  potency estimated from few doses: 116 nM
TESK1; CATDS: 9.9245429656874704E-2
  potency estimated from few doses: 24.2 nM
TNIK; CATDS: 1.2157872123198099E-2
  potency estimated from few doses: 2170 nM

## O=C1N=C(NCCc2ccccc2F)S/C1=C\c1ccc2ncccc2c1 [RO4498483-000]
PIK3CA; CATDS: 0.16167463298299301
  potency estimated from few doses: 268 nM

## COc1cc(Nc2nccc(N3CCC(NC(=O)C4COc5ccccc5O4)C3)n2)cc(OC)c1OC (stereo not shown) [GSK1379761A]
IRAK3; CATDS: 0.29618099534974801
  potency estimated from few doses: 900 nM

## COc1cc(Nc2nccc(N3CCC(NC(=O)c4cccc(C#N)c4)C3)n2)cc(OC)c1OC (stereo not shown) [GSK1379751A]
IRAK3; CATDS: 0.26615341135904602
  potency estimated from few doses: 510 nM

## O=C1N=C(NCCc2cccc(Cl)c2)S/C1=C\c1ccc2ncccc2c1 [RO4509201-000]
PIK3CA; CATDS: 0.11246138422507899
  potency estimated from few doses: 274 nM

## O=C1N=C(NCCc2ccccn2)S/C1=C\c1ccc2ncccc2c1 [RO4508346-000]
STK16; CATDS: 6.4775104376565806E-2
  potency estimated from few doses: 2150 nM

## Cc1cccc(-c2cc(-c3c[nH]nc3-c3ccccn3)ccn2)c1 [GW679395X]
ABCD3; [1]
  potency estimated from few doses: 1200 nM
MAPK8; [1]
  potency estimated from few doses: 1610 nM
MTOR; [1]
  potency estimated from few doses: 501 nM
TEC; [1]
  potency estimated from few doses: 1320 nM

## COc1cccc(-n2ncc3c(N/N=C/c4ccc(C(=O)NCCN(C)C)cc4)ncnc32)c1.Cl [GW784307A]
ADCK1
  potency estimated from few doses: 900 nM
IRAK3; CATDS: 2.7757665118228601E-2
  potency estimated from few doses: 1410 nM

## CCc1nc(-c2cccc(N(C)S(=O)(=O)c3ccccc3)c2)c(-c2ccnc(Nc3ccc(N4CCN(C(C)=O)CC4)nc3)n2)s1 [GSK1645895A]
ABCD3; compound concentrations: 100 nM and 1000 nM (sheet 'Samples'), CATDS: 0.16057119825567601
  potency estimated from few doses: 1310 nM
ADCK3; CATDS: 0.47577761034239902
  potency estimated from few doses: 196 nM

## O=C1N=C(NCc2ccccc2Cl)S/C1=C\c1ccc2ncccc2c1 [RO4506917-000]
PIK3CA; CATDS: 0.16964202934765399
  potency estimated from few doses: 283 nM

## Cc1cccc(Nc2nc(NCCN)ncc2C(N)=O)c1 [GSK1292139B]
TNIK; CATDS: 7.7542557386304695E-2
  potency estimated from few doses: 1140 nM

## O=C1N=C(NCc2cccs2)SC1Cc1ccc2ncccc2c1 (stereo not shown) [RO4629078-000]
MTOR; compound concentrations: 100 nM and 1000 nM (sheet 'Samples'), CATDS: 1.0012071697909601E-2
  potency estimated from few doses: 667 nM
PTK2B; compound concentrations: 100 nM and 1000 nM (sheet 'Samples'), CATDS: 1.78994015869859E-2
  potency estimated from few doses: 211 nM
PTK2; compound concentrations: 100 nM and 1000 nM (sheet 'Samples'), CATDS: 1.61758600761754E-2
  potency estimated from few doses: 250 nM
TEC; compound concentrations: 100 nM and 1000 nM (sheet 'Samples'), CATDS: 8.6375652210939294E-3
  potency estimated from few doses: 1000 nM

## COc1cc(Nc2ccnc3cc(-c4ccncc4)ccc23)cc(OC)c1OC.Cl [GW494610A]
TESK1; CATDS: 2.92896642952412E-2
  potency estimated from few doses: 549 nM
TNIK; CATDS: 2.73925679017063E-2
  potency estimated from few doses: 689 nM

## CCn1cc(-c2ccnc3[nH]c(-c4cccc(CN(C)C)c4)cc23)c(-c2ccc(NC(=O)N(C)C)cc2)n1 [GSK1070916]
ABCD3; [1]
  potency estimated from few doses: 1970 nM

## Cn1cc(-c2cnc(N)c3c(-c4ccc5c(c4)CCN5C(=O)Cc4ccccc4)csc23)cn1 [GSK2593074A]
STK3; [1]
  potency estimated from few doses: 1890 nM

## CS(=O)(=O)c1ccc(-c2cnc(N)c(C(=O)Nc3ccccc3)n2)cc1 [VE-821]
ADCK3; CATDS: 0.149033723356022
  potency estimated from few doses: 1370 nM

## Cl.Cn1c(=O)c(Cc2ccc(F)cc2F)cc2cnc(NC3CCOCC3)nc21 [RO3308757-001]
PTK2B; [1]
  potency estimated from few doses: 456 nM
PTK2; [1]
  potency estimated from few doses: 474 nM

## CC(=O)N1CCN(c2ccc(Nc3nccc(-c4sc(C(C)C)nc4-c4cccc(NS(=O)(=O)c5cccc(Cl)c5)c4)n3)cn2)CC1 [GSK1660437A]
LIMK2; CATDS: 4.7315516345464E-2
  potency estimated from few doses: 946 nM

## O=S(=O)(CCOCc1ccc(-c2ccc3ncnc(Nc4ccc(OCc5cccc(F)c5)c(Cl)c4)c3c2)o1)c1ccccc1 [GW615311X]
MAPK8; compound concentrations: 100 nM and 1000 nM (sheet 'Samples'), CATDS: 2.6376171995156399E-2
  potency estimated from few doses: 1540 nM
MTOR; compound concentrations: 100 nM and 1000 nM (sheet 'Samples'), CATDS: 4.7570184263153799E-2
  potency estimated from few doses: 527 nM
STK3; compound concentrations: 100 nM and 1000 nM (sheet 'Samples'), CATDS: 2.3351352966808198E-2
  potency estimated from few doses: 2070 nM

## Fc1cc(Cl)ccc1Nc1ccnc2cc(-c3ccc(CN4CCOCC4)o3)ccc12 [GW560109X]
TNIK; CATDS: 4.94410528213204E-2
  potency estimated from few doses: 2050 nM

## CC(C)c1nc(-c2cccc(NS(=O)(=O)c3c(F)cccc3F)c2)c(-c2ccnc(Nc3ccc(N4CCOCC4)nc3)n2)s1.Cl [GSK1723980B]
CDK1
  potency estimated from few doses: 1580 nM
CDK2; CATDS: 1.87425082345213E-2
  potency estimated from few doses: 614 nM
CDK5; CATDS: 2.2922403030908301E-2
  potency estimated from few doses: 350 nM
LIMK2; CATDS: 2.58899611952562E-2
  potency estimated from few doses: 263 nM
TESK1; CATDS: 3.6756821103285202E-2
  potency estimated from few doses: 132 nM

## CC(=O)N1CCN(c2ccc(Nc3nccc(-c4sc(C(C)C)nc4-c4cccc(NS(=O)(=O)c5ccccc5)c4)n3)cn2)CC1 [GSK1645872A]
ADCK3; CATDS: 3.3548638845590201E-2
  potency estimated from few doses: 570 nM
ADRBK1; compound concentrations: 100 nM and 1000 nM (sheet 'Samples'), CATDS: 2.7359704437324502E-2
  potency estimated from few doses: 943 nM
CDK2; CATDS: 2.76064563935246E-2
  potency estimated from few doses: 919 nM
CDK5; CATDS: 3.88696390995786E-2
  potency estimated from few doses: 420 nM
LIMK2; CATDS: 4.5143474402307197E-2
  potency estimated from few doses: 319 nM
